{"source": "PubChem BioAssay (NCATS)", "note": "Results filed as inconclusive are left out. Activity calls are given as the source filed them. The call rests on the fitted dose curve; in most records, active means well fitted inhibition curve with a large enough effect; inconclusive means small, poorly fitted or top-dose-only effect; inactive means no such curve, though single readings can be large or run the other way. Potency means the concentration at half of the fitted maximal effect."}
{"target": "Protein phosphatase 1D (Homo sapiens) (UniProt O15297)", "sequence (O15297 whole entry, looked up)": "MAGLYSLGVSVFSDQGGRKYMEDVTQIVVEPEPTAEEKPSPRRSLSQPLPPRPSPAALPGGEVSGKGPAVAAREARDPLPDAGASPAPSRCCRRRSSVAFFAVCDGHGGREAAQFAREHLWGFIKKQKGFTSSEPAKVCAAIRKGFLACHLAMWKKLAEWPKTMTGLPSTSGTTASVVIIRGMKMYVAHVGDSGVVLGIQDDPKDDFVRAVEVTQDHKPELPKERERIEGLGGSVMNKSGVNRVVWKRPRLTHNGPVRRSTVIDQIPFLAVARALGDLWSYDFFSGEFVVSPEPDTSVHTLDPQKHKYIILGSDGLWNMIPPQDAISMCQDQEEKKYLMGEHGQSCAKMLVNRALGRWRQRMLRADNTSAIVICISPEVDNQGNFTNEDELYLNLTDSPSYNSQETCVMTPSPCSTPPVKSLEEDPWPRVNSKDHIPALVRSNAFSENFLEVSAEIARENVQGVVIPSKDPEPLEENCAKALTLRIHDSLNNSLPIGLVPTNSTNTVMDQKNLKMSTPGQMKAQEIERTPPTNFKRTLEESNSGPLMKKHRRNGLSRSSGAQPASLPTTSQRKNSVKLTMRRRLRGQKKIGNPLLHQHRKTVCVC", "assay": "RapidFire Mass Spectrometry qHTS Assay for Modulators of WT P53-Induced Phosphatase 1 (WIP1) (AID 1347424)", "conditions": "WIP1 dephosphorylation of phosphopeptide, RapidFire MS; series mostly up to 63 µM; activity change, negative = inhibition: at the top concentration", "from_the_text": "Assay Provider (PI): Nathan Coussens Ph. D.\nNational Center for Advancing Translational Sciences (NCATS), Rockville, MD\nNational Institute of Health (NIH), Bethesda, Maryland\nWT P53-Induced Phosphatase 1 (WIP1) is a member of the magnesium-dependent serine/threonine protein phosphatase (PPM) family and is induced by P53 in response to DNA damage. In several human cancers, the WIP1 protein is overexpressed, which is generally associated with a worse prognosis. Although WIP1 is an attractive therapeutic target, no potent, selective, and bioactive small-molecule modulator with favorable pharmacokinetics has been reported. Phosphatase enzymes are among the most challenging targets for small molecules because of the difficulty of achieving both modulator selectivity and bioavailability. Another major obstacle has been the availability of robust and physiologically relevant phosphatase assays that are suitable for high-throughput screening.\nHere, we describe two orthogonal biochemical WIP1 activity assays that utilize phosphopeptides from native WIP1 substrates. We optimized a RapidFire MS assay to quantify the enzymatically dephosphorylated peptide reaction product in a 384-well format. Additionally, a redshifted Rhodamine-PBP fluorescence assay was optimized in a 1,536-well format to enable real-time WIP1 activity measurements through the detection of the orthogonal reaction product, Pi. We validated these two optimized assays by quantitative high-throughput screening against the National Center for Advancing Translational Sciences (NCATS) Pharmaceutical Collection and used secondary assays to confirm and evaluate inhibitors identified in the primary screen.\nSEQUENCE No. (e.g., 1, 2, 3, etc.); […] (e.g., Cells, Incubation, Reagent, etc.); VALUE; DESCRIPTION\n1; Reagent; 50 uL; dispensed assay buffer: 0.1% formic acid in water (10 uL : 40 uL) solution in column 1\n3; Library Compounds; 63 nL; library compounds in DMSO, columns 3-24\n4; Control Compounds; 63 nL; DMSO in wells I-P, columns 1-2, GSK830371 (10 uM, final) in wells A-H, column 2\n5; Time; 1 hr; incubation\n6; Substrate; 2 uL; VEPPL-pS-QETFS (10 uM) in assay buffer, column 2-24\n7; Time; 5 min; incubation\n8; Reagent; 2 uL; 0.5% formic acid in water, columns 2-24\n9; Reagent; 38 uL; VEPPL-S-QETF*S in 0.1% formic acid, columns 2-24\n10; Detection; mass spec; RapidFire mass spectrometry\nNOTES (numbers refer to sequence above)\n1, 2, 6; dispensed reagent in White Nunc 384-well PP microplates (264573); assay buffer: 50 mM Tris-HCl pH 7.5, 30 mM MgCl2, 1 mM TCEP, 0.1 mM EGTA, 75 ug/mL BSA.\n2, 6, 8, 9; Dispensed with BioRaptr (Beckman Coulter)\n2, 6, 9; Final concentrations: 10 nM WIP1; 2 uM VEPPL-pS-QETFS; 1 uM VEFFL-S-QETF*S\n3 & 4; Kalypsys Pintool transfer (Wako USA), Tip wash sequence: water, DMSO, methanol, 20 sec vacuum dry.\n5 & 7; incubation at room temperature\n10; RapidFire mass spectrometry read using the Agilent RapidFire 360 (Clausse, 2019)\nClausse V, et al. Physiologically relevant orthogonal assay for the discovery of small-molecule modulators of WIP1 […] in high-throughput screens. J Biol Chem. 2019, 294(46): 17654-17668. doi:10.1074/jbc.RA119.010201"}
{"smiles": "CC(C)=CCC/C(C)=C/CC/C(C)=C/C(=O)OCC(=O)[C@@]1(O)CC[C@H]2[C@@H]3CCC4=CC(=O)C=C[C@]4(C)[C@H]3[C@@H](O)C[C@@]21C", "activity change, negative = inhibition": "-8.62% (inactive)"}
{"smiles": "COc1cc(S(N)(=O)=O)cc(C(=O)O)c1OC", "activity change, negative = inhibition": "-4.71% (inactive)"}
{"smiles": "COc1ccccc1N1CCN(CC(O)COc2cc(OC)c(OC)c(OC)c2)CC1", "note": "(stereo not given)", "activity change, negative = inhibition": "-5.15% (inactive)"}
{"smiles": "Cn1cc(S(C)=O)c(=O)c2ccc(F)cc21", "note": "(stereo not given)", "activity change, negative = inhibition": "18.7% (inactive)"}
{"smiles": "OC1(c2ccccc2)CCNCC1", "activity change, negative = inhibition": "-9.21% (inactive)"}
{"smiles": "CCOC(=O)c1ccc(OCCN2C[C@H](O)[C@@H](O)[C@H](O)[C@H]2CO)cc1", "activity change, negative = inhibition": "10.6% (inactive)"}
{"smiles": "CO/N=C(/C(=O)N[C@@H]1C(=O)N2C(C(=O)O)=C(Cn3nnc(C)n3)CS[C@H]12)c1csc(N)n1", "activity change, negative = inhibition": "-3% (inactive)"}
{"smiles": "Cc1oc(=O)oc1COC(=O)[C@@H]1N2C(=O)[C@@H](NC(=O)[C@H](N)c3ccccc3)[C@H]2SC1(C)C", "activity change, negative = inhibition": "8.21% (inactive)"}
{"smiles": "CO[C@@]1(NC(=O)CSC[C@@H](N)C(=O)O)C(=O)N2C(C(=O)O)=C(CSc3nnnn3C)CS[C@@H]21", "activity change, negative = inhibition": "-3.77% (inactive)"}
{"smiles": "COc1cc(OC)nc(O[C@H](C(=O)O)C(OC)(c2ccccc2)c2ccccc2)n1", "activity change, negative = inhibition": "0.597% (inactive)"}
{"smiles": "CCN(CC)CCOc1ccc(/C(=C(\\Cl)c2ccccc2)c2ccccc2)cc1", "activity change, negative = inhibition": "38.1% (inactive)"}
{"smiles": "O=C(Oc1ccccc1)c1ccccc1O", "activity change, negative = inhibition": "0.722% (inactive)"}
{"smiles": "O=C(O)c1cn(C2CC2)c2cc(Cl)c(F)cc2c1=O", "activity change, negative = inhibition": "-8.98% (inactive)"}
{"smiles": "O=C(O)C1CCC1", "activity change, negative = inhibition": "6.32% (inactive)"}
{"smiles": "CCn1ccc(NS(=O)(=O)c2ccc(N)cc2)nc1=O", "activity change, negative = inhibition": "-7.31% (inactive)"}
{"smiles": "O=C(O)c1ccccc1Nc1cc(Cl)ccc1C(=O)O", "activity change, negative = inhibition": "-0.155% [at 26.6 µM] (inactive)"}
{"smiles": "NS(=O)(=O)c1ccc(N2CCCCS2(=O)=O)cc1", "activity change, negative = inhibition": "6.92% (inactive)"}
{"smiles": "CN(C)C(=O)CNC(=O)Cc1ccccc1", "activity change, negative = inhibition": "-29% (inactive)"}
{"smiles": "O=C1CC2(CCCC2)CC(=O)N1", "activity change, negative = inhibition": "16.6% (inactive)"}
{"smiles": "CN(C)[C@@H]1C(=O)C(C(N)=O)=C(O)[C@@]2(O)C(=O)C3=C(O)c4c(O)cccc4C[C@H]3C[C@@H]12", "activity change, negative = inhibition": "-8.93% (inactive)"}
{"smiles": "COCCc1ccc(OCC2CO2)cc1", "note": "(stereo not given)", "activity change, negative = inhibition": "-3.56% (inactive)"}
{"smiles": "CC(C)=CCC/C(C)=C/CC/C(C)=C/CCC(=O)OC/C=C(\\C)CCC=C(C)C", "activity change, negative = inhibition": "5.53% (inactive)"}
{"smiles": "CC(C)C(=O)Nc1cccc(C2CN3CCSC3=N2)c1", "note": "(stereo not given)", "activity change, negative = inhibition": "-6.65% (inactive)"}
{"smiles": "CCOC(=O)[C@H](CCc1ccccc1)N[C@@H](C)C(=O)N(CC(=O)O)C1Cc2ccccc2C1", "activity change, negative = inhibition": "-5.02% (inactive)"}
{"smiles": "CCN(CC)CC(=O)Nc1c(C)cccc1C(=O)OC", "activity change, negative = inhibition": "3.33% (inactive)"}
{"smiles": "NC(=O)NC1N=C([O][Al])NC1=O", "note": "(stereo not given)", "activity change, negative = inhibition": "-16.3% (inactive)"}
{"smiles": "O=C(O)c1[nH]n(-c2ccc(S(=O)(=O)O)cc2)c(=O)c1N=Nc1ccc(S(=O)(=O)O)cc1", "activity change, negative = inhibition": "-7.17% (inactive)"}
{"smiles": "CC(C)(C)C1CCC(CC2=C(O)c3ccccc3C(=O)C2=O)CC1", "note": "(stereo not given)", "activity change, negative = inhibition": "-7.43% (inactive)"}
{"smiles": "CCOC(=O)C(O)c1ccccc1", "note": "(stereo not given)", "activity change, negative = inhibition": "10.8% (inactive)"}
{"smiles": "NCC(=O)O", "activity change, negative = inhibition": "59.8% [at 26.6 µM] (inactive)"}
{"smiles": "O=C(O)Cc1ccc(OCCNC[C@H](O)c2ccccc2)cc1", "activity change, negative = inhibition": "4.06% (inactive)"}
{"smiles": "COc1cc(NS(=O)(=O)c2ccc(N)cc2)nc(C)n1", "activity change, negative = inhibition": "0% (inactive)"}
{"smiles": "CCCCOC(=O)CCCCCCCCC(=O)OCCCC", "activity change, negative = inhibition": "3.15% (inactive)"}
{"smiles": "CCCC(=O)c1cc(O)c(O)cc1O", "Potency": "35.5 µM (active)"}
{"smiles": "Cc1nc2n(c(=O)c1CCN1CCC(C(=O)c3ccc(F)cc3)CC1)CCS2", "activity change, negative = inhibition": "-21.8% (inactive)"}
{"smiles": "CO/N=C(/C(=O)N[C@@H]1C(=O)N2C(C(=O)OCOC(=O)C(C)(C)C)=C(C)CS[C@H]12)c1csc(N)n1", "activity change, negative = inhibition": "-1.26% (inactive)"}
{"smiles": "CCCC(=O)OCOC(=O)C1=C(C)NC(C)=C(C(=O)OC)C1c1cccc(Cl)c1Cl", "note": "(stereo not given)", "activity change, negative = inhibition": "3.56% (inactive)"}
{"smiles": "Nc1c[n+](N2CCOCC2)no1", "activity change, negative = inhibition": "-0.111% (inactive)"}
{"smiles": "N#C/C(=C1/SC[C@@H](c2ccc(Cl)cc2Cl)S1)n1ccnc1", "activity change, negative = inhibition": "-21.1% (inactive)"}
{"smiles": "O=C(Nc1ccc(Cl)cc1)Nc1ccc(Cl)c(Cl)c1", "activity change, negative = inhibition": "-0.968% (inactive)"}
